A short description of experiment [1]: qHTS assay for measurement of the activity of small molecule inhibitors on Zika virus induced Caspase-3 activity in human iPSC derived neural progenitor cells (hNPCs) (AID 1224857). Note: nearly all actives have a fitted effect of over 65% in size. A digest of the protocol:
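Quantitative HTS format: human iPSC neural progenitors, 1 h compound pretreatment, ZIKV 2 FFU/cell for 6 h at 37 C. Percent inhibition derived from luminescent caspase-3/7 signal between uninfected and infected controls.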
In general terms: Quantitative high-throughput screening tests each substance at several concentrations.

The nature of experiment [2]: qHTS assay for measurement of the activity of small molecule inhibitors on Zika virus induced Caspase-3 activity in human astrocytoma cells (AID 1224859). A digest of the protocol: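 Readout is luminescence from Caspase-Glo 3/7 added after a 6 h ZIKV infection (2 FFU/cell) of compound-pretreated (1 h) SNB-19 cells; data expressed as % inhibition versus uninfected and infected wells.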

Experiment [3] is described as follows: qHTS assay to identify small molecule inhibitors of chordoma cells - UCH-1 (AID 1259355). Note: nearly all actives have a fitted effect of over 55% in size. The essentials:
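Cells (800/well) were seeded and left overnight at 37 C, 5% CO2, then treated with drugs at 15 concentrations plus a combination mix of auranofin, camptothecin, doxorubicin, rubitecan and topotecan. Viability after 48hr was read by CellTiter-Glo luminescence.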

Experiment [4] in a line: qHTS assay to identify small molecule inhibitors of chordoma cells - UCH-2 (AID 1259356).
The nature of experiment [5]: qHTS profiling of the MIPE4 collection as inhibitors of Plasmodium falciparum (3D7) proliferation (AID 743344; call rule not given here). The following applies: P. falciparum 3D7 in erythrocytes, SYBR Green DNA fluorescence, 72 h; at 28.5 µM (top of the series) unless noted. A digest of the protocol: (§1)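 Erythrocytes infected with P. falciparum (0.3% parasitemia, 2.5% hematocrit) incubated with compounds 72 h at 37 C, 5% CO2. Lysis with saponin/Triton buffer containing SYBR Green I, overnight at room temperature in the dark; DNA fluorescence (485/535 nm) normalised to 0.29 uM artemisinin and DMSO.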

Experiment [6] in a line: qHTS profiling of the MIPE4 collection as inhibitors of Plasmodium falciparum (DD2) proliferation (AID 743345; call rule not given here). The following applies: P. falciparum Dd2 in erythrocytes, SYBR Green DNA, 72 h; at 28.5 µM (top of the series) unless noted. A digest of the protocol: as §1
The nature of experiment [7]: qHTS profiling of the MIPE4 collection as inhibitors of Plasmodium falciparum (DD2) proliferation (Rep 2) (AID 743346; call rule not given here). The following applies: P. falciparum Dd2 in erythrocytes, SYBR Green DNA, 72 h; at 28.5 µM (top of the series) unless noted. A digest of the protocol:
as §1

Experiment [8] in a line: qHTS profiling of the MIPE4 collection as inhibitors of Plasmodium falciparum (HB3) proliferation (AID 743347; call rule not given here). The settings on record: P. falciparum HB3 in erythrocytes, SYBR Green DNA, 72 h; at 28.5 µM (top of the series) unless noted. The essentials: as §1
The nature of experiment [9]: High-throughput drug toxicity screening in the BPDCN cell line Gen2.2 (AID 1224824; call rule not given here;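 note: cells exposed to compounds for 48 h before reading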). The settings on record: Gen2.2 BPDCN cells; at 45.8 µM (top of the series) unless noted. The essentials:
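Readout is ATP luminescence from Gen2.2 cells after two days of drug exposure in serum-containing medium at 37 °C. Values express percent activity, with vehicle defining full signal and 9.2 uM bortezomib defining zero.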

Experiment [10] in a line: qHTS Screen of the MIPE 4.0 Collection Against Ewings Sarcoma (TC32) (AID 1259256). Note: nearly all actives have a fitted effect of over 45% in size. The essentials:
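Log-phase cells in RPMI with 5% FBS attached for 4 h, then received compounds as a titration for 48 h at 37C, 5% CO2. Viability was read by CellTiter-Glo luminescence and normalized to DMSO and no-cell wells.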

Inconclusive results are not listed. A call without a number means that no potency is given here. Calls of active or inactive are those of the source. Unless noted, calls come from the whole dose curve; as a rule, active = well fitted curve in the direction sought with a large enough effect; inconclusive = small, poorly fitted or top-dose-only effect, or another doubt; inactive = no such curve, though single readings can be large; an effect the other way counts as inactive or inconclusive.

Consider `CCN(CC)CCNC(=O)c1ccc(N)cc1`, for which the Potency entry in experiment [1], in [2] and in experiment [3] was “inactive” each time. The compound was called inactive in [4].
As for `Nc1nc(Cl)nc2c1ncn2[C@@H]1O[C@H](COP(=O)(O)OP(=O)(O)OP(=O)(O)O)C(O)[C@H]1O` (stereo partly specified), the Potency entry in [1] is “inactive”.
Turning to `OC[C@@H](O)[C@H](O)[C@H](O)[C@@H](O)CO`, the Potency result in experiment [1], in experiment [2] and in experiment [3] was “inactive” in each case. Also, the outcome in experiment [4] was inactive.
For `C[N+](C)(C)CCCCCC[N+](C)(C)C`, the Potency entry in experiment [1] and in experiment [3] was “inactive” in each case. For the same compound, in experiment [4], the compound was classed as inactive.
`O=C(O)CCc1nc(-c2ccccc2)c(-c2ccccc2)o1`: the Potency entry in experiment [1], in [2] and in experiment [3] was “inactive” throughout. Further, the compound was classed as inactive in experiment [4].
In the case of `Cc1cccc(C)c1OCC(C)N` (stereo unspecified), the Potency entry in experiment [2] and in experiment [3] was “inactive” in each case. Moreover, in experiment [4], the outcome was inactive.
For the compound `CCCNC(=O)NS(=O)(=O)c1ccc(Cl)cc1`, the Potency result in experiment [1] and in [3] was “inactive” in each case. Further, the outcome in experiment [4] was inactive.
In the case of `O=C1NCC2(CCN(CCc3ccccc3)CC2)O1`, the Potency entry in experiment [1], in experiment [2] and in experiment [3] was “inactive” each time. Further, the outcome in experiment [4] was inactive.
As to `CC(=O)c1ccc(S(=O)(=O)NC(=O)NC2CCCCC2)cc1`, the Potency result in experiment [1], in [2] and in experiment [3] was “inactive” each time. In addition, the compound was called inactive in [4].
Turning to `CCN1CCC[C@H]1CNC(=O)c1cc(S(N)(=O)=O)ccc1OC`, the Potency entry in [1], in [2] and in experiment [3] was “inactive” throughout. The outcome in experiment [4] was inactive.
Consider `CC(=O)CCCCn1c(=O)c2c(ncn2C)n(C)c1=O`, for which the Potency result in [1], in experiment [2] and in [3] was “inactive” in each case. For the same compound, the result in experiment [4] was inactive.
In turn, `N#CC(=C(N)Sc1ccccc1N)C(C#N)=C(N)Sc1ccccc1N` displayed a parasite growth, % of DMSO control in experiment [5] of 4.41%. This compound registered a parasite growth remaining, % of DMSO control (lower = more inhibition) in experiment [6] of 12.1%. For the same compound, the parasite growth, % of control (lower = inhibition) in [7] came to 10.6%. The compound further had a growth, % of control in experiment [8] of 5.29%. Moreover, in [9], the cell viability, % of control (lower = more cytotoxic) amounted to 16.6%. Further, the Potency result in [2] was “inactive”.
Take `CC(=O)O[C@]1(C(C)=O)CC[C@H]2[C@@H]3C=C(Cl)C4=CC(=O)[C@@H]5C[C@@H]5[C@]4(C)[C@H]3CC[C@@]21C`: the Potency entry in experiment [2] and in experiment [3] was “inactive” throughout. The compound was called inactive in experiment [4].
With `COc1ccccc1N1CCN(CCCNc2cc(=O)n(C)c(=O)n2C)CC1`, the Potency entry in [2] and in [3] was “inactive” each time. The compound was called inactive in [4].
In the case of `CC/C(=C(\c1ccccc1)c1ccc(OCCN(C)C)cc1)c1ccccc1`, in [2], the Potency entry is “inactive”. The outcome in experiment [4] was inactive.
With `O=C(O)c1cc(-c2ccccc2)nc2ccccc12`, the Potency result in experiment [1], in [2] and in [3] was “inactive” throughout. For the same compound, the call in [4] was inactive.
For `Nc1ncnc2c1ncn2[C@@H]1O[C@H](COP(=O)(O)OP(=O)(O)OP(=O)(O)OP(=O)(O)OC[C@@H]2O[C@H](n3cnc4c(N)ncnc43)[C@@H](O)C2O)C(O)[C@H]1O` (stereo partly specified), the Potency result in [1] is “inactive”.
As for `CC(C)NCC(O)COc1cccc2[nH]ccc12` (stereo unspecified), the Potency result in experiment [2] and in experiment [3] was “inactive” each time. The call in [4] was inactive.
`COC(=O)[C@@H]1[C@H]2C[C@H]3c4[nH]c5ccccc5c4CCN3C[C@@H]2CC[C@@H]1O`: the Potency result in experiment [1], in [2] and in [3] was “inactive” each time. Moreover, the compound was classed as inactive in experiment [4].
Consider `NC(N)=Nc1nc(CSCC/C(N)=N/S(N)(=O)=O)cs1`, for which the Potency result in [2] and in [3] was “inactive” throughout. Moreover, in [4], the result was inactive.
`O=C(O)CCC(C(=O)O)N1C(=O)c2ccccc2C1=O` (stereo unspecified): the Potency result in experiment [1] was “inactive”.
As for `O=C(O)Cc1cccc2ccccc12`, the Potency result in experiment [1], in experiment [2] and in experiment [3] was “inactive” in each case. Also, the outcome in [4] was inactive.
As to `CC(C)(C)c1ccc(C(O)CCCN2CCC(C(O)(c3ccccc3)c3ccccc3)CC2)cc1` (stereo unspecified), the Potency entry in experiment [2] was “inactive”. Further, the compound was classed as inactive in [4].
On to `Clc1ccc(Cn2c(CN3CCCC3)nc3ccccc32)cc1`, for which the Potency result in experiment [1] and in [3] was “inactive” throughout. Also, in [4], the compound was called inactive.
Take `CC=CCC(C)C(O)C1C(=O)NC(CC)C(=O)N(C)CC(=O)N(C)C(CC(C)C)C(=O)NC(C(C)C)C(=O)N(C)C(CC(C)C)C(=O)NC(C)C(=O)NC(C)C(=O)N(C)C(CC(C)C)C(=O)N(C)C(CC(C)C)C(=O)N(C)C(C(C)C)C(=O)N1C` (stereo unspecified): the parasite growth, % of DMSO control in experiment [5] stood at 5.34%. The same compound came in with a parasite growth remaining, % of DMSO control (lower = more inhibition) in experiment [6] of 6.98%. The parasite growth, % of control (lower = inhibition) in experiment [7] was 13.2%. The same compound came in with a growth, % of control in experiment [8] of 4.04%. For the same compound, in [9], the cell viability, % of control (lower = more cytotoxic) was found to be 8.39%. In addition, the Potency entry in [10] was “inactive”.
Turning to `CCCCC1C(=O)N(c2ccccc2)N(c2ccccc2)C1=O`, the Potency entry in experiment [1], in experiment [2] and in [3] was “inactive” in each case. Moreover, in experiment [4], the compound was classed as inactive.
Turning to `CCN(CC)CCOC(=O)c1ccc(N)cc1`, the Potency result in [1], in [2] and in [3] was “inactive” throughout. The outcome in experiment [4] was inactive.

The values are drawn from PubChem BioAssay (NCATS).
